Hits are enriched below; roughly 11% of the tested compounds scored in any of these assays.
HCV inhibitor – qHTS Assay for Inhibitors of Hepatitis C Virus (HCV); Potency, µM (highest dose often 41.8 µM), without a hit: at the highest dose activity change, negative = inhibition, usual class: inhibitors; AID 651820, 2012; Huh7.5.1 HCVcc-Cre infection, luciferase reporter, 44 h; 340,000 compounds, 3.4% hits
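Seed cells (1,000/well) for 4 h; treat with compound and infect with HCVcc-Cre, moi about 0.5. Incubate 44 h, then detect luciferase activity.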
Pf growth 96h – Primary qHTS for delayed death inhibitors of the malarial parasite plastid, 96 hour incubation; P. falciparum luciferase reporter growth, 96 h; Potency, µM (highest dose often 28.7 µM), for inactives: top-dose activity change, negative = inhibition, most hits filed as inhibitors; 320,000 compounds, 6.9% hits
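Two parasite generations (96 h, 37 C, 5% CO2) of compound exposure in infected erythrocytes (0.05% parasitemia, 2% hematocrit). Luciferase-reporter P. falciparum; decreased luminescence indicates inhibited growth, aimed at apicoplast-acting delayed death.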
AmpC inh detg – qHTS Inhibitors of AmpC Beta-Lactamase (assay with detergent); P00811; AmpC hydrolysis of nitrocefin, absorbance 480 nm, 0.01% Triton; Potency, µM (doses to about 114 µM), for the others: top-dose activity change, negative = inhibition, most hits filed as inhibitors; 370,000 compounds, 0.041% hits; AID 485294, 2010;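 further: 0% = no-compound wells and -100% = no-enzyme wells; nearly all actives have a fitted effect of over 25% in size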
Target sequence (P00811 whole entry, looked up): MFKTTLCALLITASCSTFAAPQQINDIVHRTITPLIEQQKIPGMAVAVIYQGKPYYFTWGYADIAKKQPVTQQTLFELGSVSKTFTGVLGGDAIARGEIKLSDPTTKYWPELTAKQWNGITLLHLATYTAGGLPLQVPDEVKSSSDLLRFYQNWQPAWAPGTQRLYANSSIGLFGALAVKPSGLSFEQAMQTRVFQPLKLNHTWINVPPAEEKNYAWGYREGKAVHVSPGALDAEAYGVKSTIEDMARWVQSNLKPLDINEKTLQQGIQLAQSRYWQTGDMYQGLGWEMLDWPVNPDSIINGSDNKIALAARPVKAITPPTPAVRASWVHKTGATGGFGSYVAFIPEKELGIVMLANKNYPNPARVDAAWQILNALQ
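AmpC (5.3 nM in the dispensed reagent) in 20 mM phosphate pH 7.0 with 0.01% (detergent screen) or 0.0001% Triton X-100 was preincubated with compounds for 15 min at room temperature. Nitrocefin was then added from an 800 uM solution, and hydrolysis was followed at 480 nm.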
Pf growth 48h – Primary qHTS for delayed death inhibitors of the malarial parasite plastid, 48 hour incubation; P. falciparum luciferase growth in erythrocytes, 48 h; Potency, µM (doses to about 28.7 µM), inactives show at the top dose activity change, negative = inhibition, actives largely listed as inhibitors; 310,000 compounds, 5.9% hits; AID 504832, 2011
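Compounds are pin-transferred into medium, infected erythrocytes (2% hematocrit, 0.1% parasitemia final) are added, and plates sit one parasite generation at 37 C in 5% CO2. Detection reagent is then added and luminescence measured.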
AmpC inh no detg – qHTS Inhibitors of AmpC Beta-Lactamase (assay without detergent). P00811. AmpC nitrocefin hydrolysis, absorbance 480 nm, 0.0001% Triton. Potency, µM (doses to about 57.1 µM), without a hit: at the highest dose activity change, negative = inhibition, usual class: inhibitors. 330,000 compounds, 0.52% hits;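 further: plate controls were no compound for no effect and no enzyme for full effect; nearly all actives have a fitted effect of over 20% in size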
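AmpC (5.3 nM in the dispensed reagent) in 20 mM phosphate pH 7.0 with 0.01% (detergent screen) or 0.0001% Triton X-100 was preincubated with compounds for 15 min at room temperature. Nitrocefin was then added from an 800 uM solution, and hydrolysis was followed at 480 nm.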
AMA1 RON2 block – qHTS for Inhibitors of AMA1-RON; Towards Development of Antimalarial Drug Lead: Primary Screen | Plasmodium falciparum AMA1 (3D7) - RON2 peptide interaction | 360,000 compounds, 0.2% hits | AlphaScreen AMA1-biotinylated RON2 peptide binding | Potency, µM (series often up to 58.2 µM), inactives show at the top dose activity change, negative = inhibition, hits mostly inhibitors;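 further: 0% = vehicle wells and -100% = peptide control; nearly all actives have a fitted effect of over 45% in size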
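AMA1 (3D7) with his tag at 25 nM final met compounds first, then biotinylated RON2 peptide at 25 nM; detection used donor plus acceptor beads, 10 µg/mL apiece, read by AlphaScreen after 30 min at room temperature.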
Numbers without * were called inactive; [ ] = another dose, or the depositor's remark. The call rests on the fitted dose curve; in most records, active means well fitted curve in the direction sought with a large enough effect; inconclusive means small, poorly fitted or top-dose-only effect, or another doubt; inactive means no such curve, though single readings can be large; an effect the other way counts as inactive or inconclusive. Unless noted, on the % scale 0 is the no-effect control and ±100 the full control effect; potency means the concentration at half of the fitted maximal effect.

Screening CCOC(=O)c1cc2oc(C(c3nnnn3C3CCCCC3)N3CCOCC3)cc2[nH]1 (stereo not drawn) returned HCV inhibitor -23.0%, Pf growth 96h 9.28µM*, AmpC inh detg inconclusive, Pf growth 48h 9.28µM*, AmpC inh no detg 124.4% and AMA1 RON2 block inconclusive.
C/C(=N\NC(=S)NC(C)C)c1ccc(Cl)s1 was read as HCV inhibitor 6.31µM*, Pf growth 96h inconclusive, AmpC inh detg inconclusive, Pf growth 48h -28.7%, AmpC inh no detg -9.1% and AMA1 RON2 block 27.4%.
Screening c1ccc(CNc2nc(-c3ccccn3)nc3ccccc23)cc1 returned HCV inhibitor 3.16µM*, Pf growth 96h 0.657µM*, AmpC inh detg 1.1%, Pf growth 48h 1.47µM*, AmpC inh no detg -14.6% and AMA1 RON2 block 12.5%.
COc1ccc(-c2c(C)nn(-c3ccccc3)c2NC(C)=O)cc1OC was read as HCV inhibitor -1.1%, Pf growth 96h 109.9%, AmpC inh detg inconclusive, Pf growth 48h 4.6%, AmpC inh no detg 0.8% and AMA1 RON2 block -2.1%.
Screening Cc1ccc(NC(=O)Cn2c(=O)n(Cc3ccccc3)c(=O)c3c(C)c(C(=O)N(C)C)sc32)c(C)c1 returned AmpC inh detg -1.5%.
COc1ccc(OCC(=O)C2CC2)c(C#N)c1 was read as HCV inhibitor -3.6%, Pf growth 96h 234.0%, AmpC inh detg -5.6%, Pf growth 48h 1.85µM*, AmpC inh no detg -10.9% and AMA1 RON2 block 19.4%.
For O=C(c1ccc2c(c1)N(Cc1ccccc1)C(=O)CS2)N1CCOCC1 the results were HCV inhibitor 5.3%, Pf growth 96h 13.1µM*, AmpC inh detg -0.6%, Pf growth 48h -2.1%, AmpC inh no detg 6.0% and AMA1 RON2 block 11.9%.
CCCCN(C/C=C/c1ccccc1OC)Cc1ccccc1 was read as HCV inhibitor 3.2%, Pf growth 96h 8.28µM*, AmpC inh detg 1.6%, Pf growth 48h inconclusive, AmpC inh no detg 4.3% and AMA1 RON2 block -9.4%.
Screening Fc1ccc(C(CCCn2nnc(-c3cccnc3)n2)c2ccc(F)cc2)cc1 returned HCV inhibitor inconclusive, Pf growth 96h -8.6%, AmpC inh detg -12.4%, Pf growth 48h 14.7µM*, AmpC inh no detg 41.3% and AMA1 RON2 block -0.4%.
`CCCn1cc(S(=O)(=O)CC(=O)Nc2ccc(OCC)cc2)c2ccccc21` gave HCV inhibitor inconclusive, Pf growth 96h 19.9%, AmpC inh detg -4.8%, Pf growth 48h 13.1µM*, AmpC inh no detg -10.8% and AMA1 RON2 block -3.1%.
Screening CCN1C(=O)[C@H]2[C@H]3[C@H](O)[C@H](O)C/C(=N\OC[C@@H](C)[C@H](OCc4ccccc4)C(C)C)[C@@H]3CC[C@H]2C1=O returned HCV inhibitor 1.0%[8.37 µM], Pf growth 96h inconclusive, AmpC inh detg 3.2%, Pf growth 48h 10.4µM* and AmpC inh no detg 299.0%.
Screening CCCCn1c(SCC(=O)c2cc(OC)ccc2OC)nc2cc(S(N)(=O)=O)ccc21 returned HCV inhibitor -28.7%, AmpC inh detg -1.5%, Pf growth 48h -17.0%, AmpC inh no detg -8.3% and AMA1 RON2 block 12.5%.
Screening COc1ccc2c(c1)C(=O)C(=O)N2CCS(=O)(=O)c1ccccc1 returned HCV inhibitor 22.8%, Pf growth 96h inconclusive, AmpC inh detg -0.2%, Pf growth 48h -9.7%, AmpC inh no detg -20.4% and AMA1 RON2 block -13.4%.
CCN(CC)S(=O)(=O)c1ccc(N2CCCC2)c(NC(=O)C2=NN(c3ccccc3)C(=O)CC2)c1 was read as HCV inhibitor -24.6%, Pf growth 96h 14.7µM*, AmpC inh detg 10.9%, Pf growth 48h 10.4µM*, AmpC inh no detg 72.3% and AMA1 RON2 block -5.7%.
Screening O=C(Nc1nc2ccccc2[nH]1)c1ccccc1F returned HCV inhibitor -17.5%, Pf growth 96h 10.4µM*, AmpC inh detg inconclusive, Pf growth 48h inconclusive, AmpC inh no detg -22.5% and AMA1 RON2 block 63.4%.
`O=C(CSc1nc(=O)n(Cc2ccncc2)c2c1CCC2)Nc1ccc(F)cc1F` gave AmpC inh detg 6.3%.
CCOc1ccc(Nc2nn(-c3ccc(OC(F)(F)F)cc3)nc2C(C)=O)cc1 was read as AmpC inh detg 22.2%.
C=C(C)CSc1nc2nc(C)cc(C)n2n1 was read as HCV inhibitor -5.2%, Pf growth 96h 7.8%, AmpC inh detg -1.1%, Pf growth 48h 16.7%, AmpC inh no detg 3.9% and AMA1 RON2 block 0.0%.
For CCOC(=O)Cn1c(=O)n(-c2ccccc2OC)c2nc(-c3ccccc3C)nc(C(N)=O)c21 the results were AmpC inh detg -4.4%.
`O=C(Nc1cccc(NC(=O)c2ccc(-c3cccc(Br)c3)o2)c1)c1ccco1` gave HCV inhibitor 3.55µM*, Pf growth 96h 210.5%, AmpC inh detg -6.8%, Pf growth 48h inconclusive, AmpC inh no detg -30.8% and AMA1 RON2 block -8.5%.
O=C(NC(c1ccccc1)c1c(O)ccc2ccccc12)c1ccccc1Cl (stereo not drawn) was read as HCV inhibitor 14.1µM*, Pf growth 96h inconclusive, AmpC inh detg -2.2%, Pf growth 48h inconclusive, AmpC inh no detg -32.5% and AMA1 RON2 block -8.2%.
For Cc1ccc(C(C(=O)NC2CCCCC2)N2CCN(C(=O)c3ccco3)CC2)cc1 (stereo not drawn) the results were HCV inhibitor 4.1%, Pf growth 96h -23.6%, AmpC inh detg -13.6%, Pf growth 48h 11.7µM*, AmpC inh no detg 37.0% and AMA1 RON2 block -1.8%.
CC(C)c1ccc(NC(=O)c2cnc3sc(N4CCOCC4)nn3c2=O)cc1 was read as AmpC inh detg 8.2%.
Screening COc1ccc(CCNC(=O)c2cnn(-c3ccc(F)cc3)c2C2CCN(C(=O)OC(C)(C)C)CC2)cc1OC returned AmpC inh detg 1.7%.
`COc1ccc(OC)c(CNC(=O)c2ccc3nc(C(C)C)oc3c2)c1` gave AmpC inh detg -4.4%.

Screening results: PubChem BioAssay, National Center for Advancing Translational Sciences (NCATS)
